Laboratory results: PubChem BioAssay AID624465 (National Center for Advancing Translational Sciences (NCATS), 2012)
In all, about 360,000 compounds went through this assay and about 300 (0.083%) were called active. Shown is part of a subset that was picked to be rich in actives. Values without a mark were called inactive. Rule as the data show it: active = activation above about 40%; inconclusive = between about 15% and that limit; inactive = weaker than that.

Target: D(2) dopamine receptor (Homo sapiens) (UniProt P14416)
Assay: Beta-Arrestin HTS for Positive Allosteric Modulators of the Human D2 Dopamine Receptor: Agonists
Settings: DiscoveRx PathHunter D2 beta-arrestin, luminescence, 90 min; hits give high values; 100% = 57 uM dopamine signal
How it was run: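 Agonist mode: compounds alone added to overnight-plated D2 PathHunter cells for 90 min at 37 C, with 57 uM final dopamine (EC100) defining full response. Beta-arrestin recruitment detected by chemiluminescent reagent, read after 1 h at ambient temperature.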

Chain of D(2) dopamine receptor (Homo sapiens) (P14416 whole entry, looked up): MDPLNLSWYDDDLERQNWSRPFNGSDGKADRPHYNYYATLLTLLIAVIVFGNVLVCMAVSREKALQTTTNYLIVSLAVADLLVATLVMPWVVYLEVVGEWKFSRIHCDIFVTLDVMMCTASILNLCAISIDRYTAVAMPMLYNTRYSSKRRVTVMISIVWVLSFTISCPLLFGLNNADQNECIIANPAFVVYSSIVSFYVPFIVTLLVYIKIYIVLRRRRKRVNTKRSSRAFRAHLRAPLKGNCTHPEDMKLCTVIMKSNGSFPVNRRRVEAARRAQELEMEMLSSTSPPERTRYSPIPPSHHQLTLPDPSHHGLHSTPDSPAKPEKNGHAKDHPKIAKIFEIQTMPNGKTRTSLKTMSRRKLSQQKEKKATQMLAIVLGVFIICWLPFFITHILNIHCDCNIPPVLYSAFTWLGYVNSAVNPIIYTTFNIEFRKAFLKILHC

| SMILES | activation |
| --- | --- |
| CCC(C)(C)n1nnnc1CN1CCN(c2nc3ccc(C)cc3cc2C#N)CC1 | -5.17% |
| Cn1nc(C(=O)OCC(=O)N(Cc2ccccc2)C(C)(C)C)c2ccccc2c1=O | -5.43% |
| CC(=O)NC(c1ccccc1)c1nc(-c2ccccc2C)cs1 (stereo not given) | 73.4% (active) |
| COc1ccc(N(CC(=O)Nc2cc(OC)cc(OC)c2)S(=O)(=O)c2c(C)n[nH]c2C)cc1 | -3.11% |
| CCNC(=O)Nc1ccc(S(=O)(=O)Nc2cnc(C)nc2C)cc1 | -5.47% |
| CCCCN1C(=O)C(CC(=O)NC(c2ccccc2)c2ccccc2)CC(C(=O)N2CCOCC2)=C1C (stereo not given) | -7.35% |
| CC(=O)c1nnn(-c2ccc(Cl)cc2C#N)c1C | -0.344% |
| CSCCC(NC(=O)COc1ccccc1)C(=O)N(C)CC(=O)Nc1ccc(C)cc1 (stereo not given) | -3.34% |
| O=C(CS(=O)(=O)c1cn(Cc2ccc(Cl)cc2)c2ccccc12)N1CCOCC1 | -7.71% |
| c1cnc(N2CCN(c3ccc4ccccc4n3)CC2)nc1 | -9.01% |
| COc1ccc(C(C)(O)c2nc(-c3ccc(C)c(C)c3)cs2)cc1 (stereo not given) | 0.66% |
| CCCNC(=O)c1cc(C2CCCCN2C(=O)OC)on1 (stereo not given) | -5.6% |
| CC(C)c1ccc(S(=O)(=O)N2CCN(C(=O)CN3C(=O)NC(C)(c4ccccc4)C3=O)CC2)cc1 (stereo not given) | 1.77% |
| O=c1ccn([C@@H]2O[C@H](CNS(=O)(=O)c3cc4ccccc4s3)[C@@H](O)[C@H]2O)c(=O)[nH]1 | -2.86% |
| COC(=O)c1cc(CNC(=O)CC(C)c2ccccc2)ccc1OC (stereo not given) | -6.11% |
| O=S(=O)(Cc1nnnn1-c1ccccc1)c1ccccc1 | 0.629% |
| Cc1cccc2nc(CNc3ccc(F)cc3)cn12 | -2.67% |
| CC1=C(C(=O)Nc2cccc(C(=O)NCC(C)c3ccccc3)c2)SCCO1 (stereo not given) | 2.99% |
| COc1ccccc1CCNC(=O)CN1C(=O)NC2(CCCC2)C1=O | -3.81% |
| COc1ccc(CCn2c(NCCCN3CCOCC3)nc3c2c(=O)[nH]c(=O)n3C)cc1 | 0.498% |
| CCC(=O)c1c[nH]c(C(=O)NCC2CCCO2)c1 (stereo not given) | -0.182% |
| CCn1c(SCC(=O)Nc2cccc(F)c2)nnc1-c1cc2cc(Br)ccc2o1 | 0.906% |
| CCCC(=O)N1CCC1(C)C(=O)NS(=O)(=O)c1ccc(Cl)cc1 (stereo not given) | -2.87% |

| SMILES | activation |
| --- | --- |
| Cc1ccc(Cl)cc1NC(=O)C1CCN(S(C)(=O)=O)CC1 | -3.51% |
| CC(=O)NN=C(C)c1ccc(NC(=O)C2CC2)cc1 | -2.2% |
| CCOc1ccc(Oc2nc(C)cc(OC)n2)nn1 | -3.16% |
| O=C1CCC(C(=O)N2CCCCO2)CN1Cc1cccc(C(F)(F)F)c1 (stereo not given) | 1.46% |
| OC[C@@H]1CN(Cc2cccs2)C[C@H](n2cnc3c(Nc4ccccc4)ncnc32)O1 | -3.6% |
| CC(NC(=O)CNC(=O)Cc1cccc2ccccc12)c1ccc(S(N)(=O)=O)cc1 (stereo not given) | -2.38% |
| Cc1csc(NC(=O)CSc2nnc(-c3cccnc3)o2)n1 | -2.74% |
| CC1(C(=O)Nc2ccccc2Br)CCN1C(=O)CC1CC1 (stereo not given) | -0.948% |
| CN(C)C(=O)c1nc2ccc(Cl)cn2c1CN1CCN(c2ncccn2)CC1 | -28.2% |
| Cc1c(NC(=O)C(C)OC(=O)c2cc3c4ccccc4n(C)c3s2)c(=O)n(-c2ccccc2)n1C (stereo not given) | -5.25% |
| C/C(=N\Nc1cccc(C(=O)O)c1)c1ccc2c(c1)Nc1ccccc1S2 | 41.5% (active) |
| CNc1cncc(-c2cccc(C(=O)N3CCOCC3)c2)n1 | -3.27% |
| O=C(c1ccco1)N1CCN(Cc2cccc(C(F)(F)F)c2)CC1 | 41.8% (active) |
| COc1ccc(OCc2nnc3n2N=C(c2ccccc2)C(CC(=O)O)S3)cc1 (stereo not given) | -4.75% |
| CCCCCN(C(=O)NC(=O)Nc1cccc(C)c1C)S(C)(=O)=O | -5.29% |
| O=C1/C(=C\c2ccc([N+](=O)[O-])cc2)CS(=O)(=O)C/C1=C/c1ccc([N+](=O)[O-])cc1 | -8.23% |
| COc1ccc([C@H]2C[C@@H](n3cc(COC(=O)c4ccccc4)nn3)[C@H](O)CN2C(=O)c2cccs2)cc1 | -3.3% |
| COc1ccc(C2=Nc3ccccc3NC(=O)C2N(C(=O)c2cc3ccccc3[nH]2)c2ccccc2)cc1 (stereo not given) | 2.65% |
| O=C(Cn1c(-c2ccc(Cl)cc2)noc1=O)N1CCN(c2ccccc2F)CC1 | 3.21% |
| CC(=O)N1C[C@@H](CO)[C@@H](N(C)C(=O)c2ccco2)C[C@H]1c1ccccc1 | -6.66% |
| Cc1ccc(-c2csc(C(C#N)=C(O)CN3CCN(C(=O)c4ccco4)CC3)n2)cc1 | 9.93% |
| CC(=O)c1nn(-c2ccccc2)c(=Nc2ccccc2)cc1C | -5.64% |
